According to PubChem BioAssay AID1159580 (chemical genetic matrix, 2015):
The whole screen tested about 5,500 compounds, of which about 2,000 (36%) were called active. Roughly 18% stayed inconclusive and do not appear here. Rule as the data show it: active = normalized growth mostly below about 0.91 (no sharp cut-off); inconclusive = no clear call, values can overlap the other calls; inactive = mostly above about 0.92. The list shows a part of the results.

Experiment: chemical genetic growth profiling, strain panel (AID 1159580);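 also: tested at 20 µM; growth read once vehicle control cultures reached saturation at 30 °C; 1 = growth at the plate median or of vehicle wells; lower values mean less growth of the strain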
Conditions: growth OD

Measured: normalized growth

CCCCN1CCCCC1C(=O)Nc1c(C)cccc1C (configuration not stated)
inactive: S. cerevisiae deletion strains, locus YJR075W, strain HOC1, stronger effect = lower value 1 | S. cerevisiae deletion strains, locus YKL009W, strain mrt4, stronger effect = lower value 1.01 | S. cerevisiae deletion strains, locus YKL068W, stronger effect = lower value 0.991 | S. cerevisiae deletion strains, locus YKL085W, strain MDH1 (second series), stronger effect = lower value 1 | S. cerevisiae deletion strains, locus YKL085W, strain MDH1, stronger effect = lower value 1 | S. cerevisiae deletion strains, locus YKL160W, strain elf1, stronger effect = lower value 0.992 | S. cerevisiae deletion strains, locus YKL190W, strain CNB1, stronger effect = lower value 1.01 | S. cerevisiae deletion strains, locus YKR001C, strain vps1, stronger effect = lower value 1.01 | S. cerevisiae deletion strains, locus YKR026C, strain gcn3, stronger effect = lower value 0.997 | S. cerevisiae deletion strains, locus YKR091W, strain srl3, stronger effect = lower value 0.982 | S. cerevisiae deletion strains, locus YLL001W, strain dnm1, stronger effect = lower value 0.991 | S. cerevisiae deletion strains, locus YLL026W, stronger effect = lower value 0.998 | S. cerevisiae deletion strains, locus YLL041C, strain sdh2, stronger effect = lower value 0.991 | S. cerevisiae deletion strains, locus YLR027C, strain aat2, stronger effect = lower value 0.991 | S. cerevisiae deletion strains, locus YLR039C, strain RIC1, stronger effect = lower value 1.01 | S. cerevisiae deletion strains, locus YLR058C, strain SHM2, stronger effect = lower value 1.01 | S. cerevisiae deletion strains, locus YLR102C, strain apc9, stronger effect = lower value 0.994 | S. cerevisiae deletion strains, locus YLR113W, strain HOG1, stronger effect = lower value 0.991 | S. cerevisiae deletion strains, locus YLR221C, strain rsa3, stronger effect = lower value 0.996 | S. cerevisiae deletion strains, locus YLR258W, strain gsy2, stronger effect = lower value 0.992 | S. cerevisiae deletion strains, locus YLR262C, strain YPT6 (second series), stronger effect = lower value 0.998 | S. cerevisiae deletion strains, locus YLR262C, strain YPT6, stronger effect = lower value 1.06 | S. cerevisiae deletion strains, locus YLR268W, strain sec22, stronger effect = lower value 0.943 | S. cerevisiae deletion strains, locus YLR320W, strain mms22, stronger effect = lower value 1.01 | S. cerevisiae deletion strains, locus YLR330W, strain CHS5, stronger effect = lower value 1.01 | S. cerevisiae deletion strains, locus YLR342W, strain FKS1 (second series), stronger effect = lower value 1.03 | S. cerevisiae deletion strains, locus YLR342W, strain FKS1, stronger effect = lower value 0.973 | S. cerevisiae deletion strains, locus YLR357W, strain rsc2, stronger effect = lower value 0.982 | S. cerevisiae deletion strains, locus YLR370C, strain arc18, stronger effect = lower value 0.998 | S. cerevisiae deletion strains, locus YLR371W, strain rom2, stronger effect = lower value 0.99 | S. cerevisiae deletion strains, locus YLR384C, strain iki3, stronger effect = lower value 0.997 | S. cerevisiae deletion strains, locus YLR418C, strain cdc73, stronger effect = lower value 0.993 | S. cerevisiae deletion strains, locus YML016C, strain PPZ1, stronger effect = lower value 1.02 | S. cerevisiae deletion strains, locus YML032C, strain rad52, stronger effect = lower value 0.982 | S. cerevisiae deletion strains, locus YML120C, strain ndi1, stronger effect = lower value 0.973 | S. cerevisiae deletion strains, locus YML124C, strain tub3, stronger effect = lower value 0.993 | S. cerevisiae deletion strains, locus YMR058W, strain fet3, stronger effect = lower value 0.979 | S. cerevisiae deletion strains, locus YMR078C, strain ctf18, stronger effect = lower value 0.99 | S. cerevisiae deletion strains, locus YMR125W, strain sto1, stronger effect = lower value 0.982 | S. cerevisiae deletion strains, locus YMR129W, stronger effect = lower value 0.992 | S. cerevisiae deletion strains, locus YMR205C, strain PFK2, stronger effect = lower value 1.01 | S. cerevisiae deletion strains, locus YMR223W, strain ubp8, stronger effect = lower value 1.01 | S. cerevisiae deletion strains, locus YMR231W, strain pep5, stronger effect = lower value 0.996 | S. cerevisiae deletion strains, locus YMR263W, strain SAP30, stronger effect = lower value 1.01 | S. cerevisiae deletion strains, locus YMR307W, strain GAS1, stronger effect = lower value 1.05 | S. cerevisiae deletion strains, locus YNL067W, strain RPL9B, stronger effect = lower value 1.01 | S. cerevisiae deletion strains, locus YNL071W, strain lat1, stronger effect = lower value 0.984 | S. cerevisiae deletion strains, locus YNL128W, strain TEP1, stronger effect = lower value 1.02 | S. cerevisiae deletion strains, locus YNL153C, strain GIM3, stronger effect = lower value 1.01 | S. cerevisiae deletion strains, locus YNL183C, strain NPR1, stronger effect = lower value 0.948 | S. cerevisiae deletion strains, locus YNL209W, strain ssb2, stronger effect = lower value 0.976 | S. cerevisiae deletion strains, locus YNL233W, strain BNI4, stronger effect = lower value 1 | S. cerevisiae deletion strains, locus YNL248C, strain rpa49, stronger effect = lower value 0.959 | S. cerevisiae deletion strains, locus YNL250W, strain rad50, stronger effect = lower value 1 | S. cerevisiae deletion strains, locus YNL271C, strain bni1, stronger effect = lower value 0.985 | S. cerevisiae deletion strains, locus YNL298W, strain CLA4, stronger effect = lower value 1 | S. cerevisiae deletion strains, locus YNL307C, strain MCK1, stronger effect = lower value 0.993 | S. cerevisiae deletion strains, locus YNL322C, strain KRE1 (second series), stronger effect = lower value 0.986 | S. cerevisiae deletion strains, locus YNL322C, strain KRE1, stronger effect = lower value 1.01 | S. cerevisiae deletion strains, locus YNR049C, strain mso1, stronger effect = lower value 0.993 | S. cerevisiae deletion strains, locus YNR052C, strain pop2, stronger effect = lower value 0.99 | S. cerevisiae deletion strains, locus YOL006C, strain TOP1, stronger effect = lower value 1.02 | S. cerevisiae deletion strains, locus YOL012C, strain htz1 0.897 | S. cerevisiae deletion strains, locus YOL147C, strain pex11, stronger effect = lower value 0.987 | S. cerevisiae deletion strains, locus YOR001W, strain rrp6, stronger effect = lower value 0.991 | S. cerevisiae deletion strains, locus YOR061W, strain CKA2, stronger effect = lower value 1.02 | S. cerevisiae deletion strains, locus YOR069W, strain VPS5, stronger effect = lower value 1.01 | S. cerevisiae deletion strains, locus YOR070C, strain gyp1, stronger effect = lower value 0.996 | S. cerevisiae deletion strains, locus YOR080W, strain dia2, stronger effect = lower value 0.979 | S. cerevisiae deletion strains, locus YOR083W, strain WHI5, stronger effect = lower value 1 | S. cerevisiae deletion strains, locus YOR106W, strain vam3, stronger effect = lower value 0.969 | S. cerevisiae deletion strains, locus YOR136W, strain idh2, stronger effect = lower value 0.993 | S. cerevisiae deletion strains, locus YOR144C, strain elg1, stronger effect = lower value 0.993 | S. cerevisiae deletion strains, locus YOR184W, strain ser1, stronger effect = lower value 0.986 | S. cerevisiae deletion strains, locus YOR231W, strain MKK1, stronger effect = lower value 0.974 | S. cerevisiae deletion strains, locus YOR265W, strain rbl2, stronger effect = lower value 0.987 | S. cerevisiae deletion strains, locus YOR270C, strain vph1, stronger effect = lower value 0.985 | S. cerevisiae deletion strains, locus YOR290C, strain snf2, stronger effect = lower value 0.977 | S. cerevisiae deletion strains, locus YOR316C, strain cot1, stronger effect = lower value 0.989 | S. cerevisiae deletion strains, locus YPL051W, strain arl3, stronger effect = lower value 0.998 | S. cerevisiae deletion strains, locus YPL055C, strain LGE1, stronger effect = lower value 1.03 | S. cerevisiae deletion strains, locus YPL078C, strain atp4, stronger effect = lower value 0.978 | S. cerevisiae deletion strains, locus YPL106C, strain sse1, stronger effect = lower value 0.962 | S. cerevisiae deletion strains, locus YPL240C, strain hsp82, stronger effect = lower value 0.982 | S. cerevisiae deletion strains, locus YPL241C, strain CIN2, stronger effect = lower value 1.01 | S. cerevisiae deletion strains, locus YPL256C, strain CLN2, stronger effect = lower value 0.958 | S. cerevisiae deletion strains, locus YPR119W, strain clb2, stronger effect = lower value 0.987 | S. cerevisiae deletion strains, locus YPR141C, strain kar3, stronger effect = lower value 0.985 | S. cerevisiae deletion strains, locus YPR163C, strain tif3, stronger effect = lower value 0.992 | S. cerevisiae deletion strains, locus YPR167C, strain met16, stronger effect = lower value 0.991 | S. cerevisiae deletion strains, strain wtn01, stronger effect = lower value 0.98 | S. cerevisiae strains, strain wild type, stronger effect = lower value 1.02
